The nature of assay [1]: NCI Yeast Anticancer Drug Screen. Data for the rad50 strain (AID 155).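 Also: 0% = growth of vehicle-only cultures of the same strain.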 The following applies: S. cerevisiae rad50 strain growth inhibition, stronger effect = higher value. Put shortly: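 Growth of the mutant yeast was measured after compound exposure and referenced to vehicle-treated cultures.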
Assay [2] can be described thus: NCI Yeast Anticancer Drug Screen. Data for the mec2-1 strain (AID 157). The settings on record: S. cerevisiae mec2-1 strain, stronger effect = higher value. In short, it runs like this: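 mec2-1 yeast strain, carrying an alteration in DNA damage repair or cell cycle control, was exposed to compounds; growth inhibition was measured relative to vehicle-treated controls.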
Assay [3] can be described thus: NCI Yeast Anticancer Drug Screen. Data for the sgs1 mgt1 strain (AID 161).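 Also: 0% = growth of cultures given vehicle only.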 The settings on record: S. cerevisiae sgs1 mgt1 strain, stronger effect = higher value. In short, it runs like this: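 Yeast cells carrying a defined DNA-repair defect were exposed to test compounds. Growth inhibition was measured relative to vehicle-treated controls.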
Assay [4] is described as follows: NCI Yeast Anticancer Drug Screen. Data for the cln2 rad14 strain (AID 165).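 Also: 0% = growth equal to vehicle treated cultures.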 The settings on record: S. cerevisiae cln2 rad14 strain, stronger effect = higher value. In short, it runs like this:
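Yeast carrying cln2 and rad14 alterations (cell cycle control and DNA damage repair) were exposed to compounds. Growth inhibition was measured against vehicle-treated controls.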

The nature of assay [5]: NCI Yeast Anticancer Drug Screen. Data for the bub3 strain (AID 167). The following applies: S. cerevisiae bub3 mutant strain, stronger effect = higher value. In short, it runs like this: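 Whole-cell yeast assay. The mutant strain was incubated with compounds, and growth inhibition was determined by comparison with vehicle-treated cells.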
A short description of assay [6]: NCI Yeast Anticancer Drug Screen. Data for the mlh1 rad18 strain (AID 175). The following applies: S. cerevisiae mlh1 rad18 strain growth inhibition, stronger effect = higher value. In short, it runs like this: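 Growth inhibition of the yeast strain was measured after compound exposure and expressed relative to vehicle-treated controls. The strain carries defined defects in DNA damage repair.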

Setting [7] is: at 5.0 µM (retest, dose inferred, filed as 0.5).
[8] abbreviates: at 50.0 µM (retest, dose inferred, filed as 5.0).

About 79,000 compounds went through this panel and 15% of them were active in at least one assay; those are over-represented in the sample as a whole. A number with no mark means an inactive call. Activity calls are given as the source filed them. Rule as the data show it: active = growth inhibition above about 70%; inactive = the rest.

As for `CCCCCCCCCCNC(=O)CI`, the growth inhibition in assay [1] (setting [7]) was 20%; in assay [1] (setting [8]), 98% (active); in assay [2] (setting [7]) it was 7%; in assay [2] (setting [8]) it was 99% (active); in assay [3] (setting [7]), 24%; in assay [3] (setting [8]) it was 99% (active). For the same compound, the growth inhibition in assay [4] (setting [7]) was 10%; in assay [4] (setting [8]), 42%; in assay [5] (setting [7]), 14%; in assay [5] (setting [8]) it was 100% (active); in assay [6] (setting [7]), 8%; in assay [6] (setting [8]), 98% (active).
Take `C=CCc1cc(-c2cc(CC=C)c(O)c(CN(CC)CC)c2)cc(CN(CC)CC)c1O`: the growth inhibition in assay [1] (at 50.0 µM unless noted) was -9%; in assay [2] (at 50.0 µM unless noted), -5.2%; in assay [3] (at 50.0 µM unless noted), -20%; in assay [4] (at 50.0 µM unless noted), -18%; in assay [5] (at 50.0 µM unless noted), -12.1%.
For `CCc1nc(Cl)nc(Cl)c1Cl`, in that order: -9.1%, -17.1%, -18.2%, 0.2% and -8.5%.
In the case of `C/C(=N\NC(=S)N1CCN(c2ccccn2)CC1)c1cccc(C)n1`, the growth inhibition in assay [1] (at 50.0 µM unless noted) is 90.3% (active); in assay [2] (at 50.0 µM unless noted) it was 92.7% (active); in assay [3] (at 50.0 µM unless noted), 91.8% (active); in assay [4] (at 50.0 µM unless noted) it was 91.3% (active); in assay [5] (at 50.0 µM unless noted) it was 89.5% (active).
For the compound `O=C(O)/C=C\C(=O)Nc1cccc2ccccc12`, the growth inhibition was 4% in assay [1] (setting [7]); 60% in assay [1] (setting [8]); -1% in assay [2] (setting [7]); 30% in assay [2] (setting [8]); 7% in assay [3] (setting [7]); 88% (active) in assay [3] (setting [8]). For the same compound, the growth inhibition is -1% in assay [4] (setting [7]); 8% in assay [4] (setting [8]); -1% in assay [5] (setting [7]); 42% in assay [5] (setting [8]); -35% in assay [6] (setting [7]); 25% in assay [6] (setting [8]).
In the case of `CC(C)NC(=O)N/C=C(\C#N)C(N)=O`, the growth inhibition was 4% in assay [1] (setting [7]); 70% (active) in assay [1] (setting [8]); -1% in assay [2] (setting [7]); 21% in assay [2] (setting [8]); 4% in assay [3] (setting [7]); 63% in assay [3] (setting [8]). Further, the growth inhibition in assay [4] (setting [7]) was 2%; in assay [4] (setting [8]), 1%; in assay [5] (setting [7]), -3%; in assay [5] (setting [8]) it was 20%; in assay [6] (setting [7]), -39%; in assay [6] (setting [8]) it was 16%.
Consider `O=C(Cc1ccccc1)c1ccc(O)c(Cl)c1`, for which the growth inhibition is 20% in assay [1] (setting [7]); 99% (active) in assay [1] (setting [8]); 2% in assay [2] (setting [7]); 99% (active) in assay [2] (setting [8]); 18% in assay [3] (setting [7]); 99% (active) in assay [3] (setting [8]). Further, the growth inhibition was 12% in assay [4] (setting [7]); 96% (active) in assay [4] (setting [8]); 7% in assay [5] (setting [7]); 99% (active) in assay [5] (setting [8]); -11% in assay [6] (setting [7]); 97% (active) in assay [6] (setting [8]).
On to `Oc1ccc(Cc2ccccc2Cl)c(O)c1`, for which the growth inhibition in assay [1] (setting [7]) is 1%; in assay [1] (setting [8]) it was 99% (active); in assay [2] (setting [7]), -4%; in assay [2] (setting [8]), 99% (active); in assay [3] (setting [7]), -3%; in assay [3] (setting [8]) it was 99% (active). Moreover, the growth inhibition in assay [4] (setting [7]) is 1%; in assay [4] (setting [8]) it was 98% (active); in assay [5] (setting [7]) it was -1%; in assay [5] (setting [8]), 99% (active); in assay [6] (setting [7]), -22%; in assay [6] (setting [8]), 98% (active).
As to `CN(C)c1ccc(/C=C\C(=O)c2ccccc2)cc1`, the growth inhibition in assay [1] (setting [7]) was 7%; in assay [1] (setting [8]), 57%; in assay [2] (setting [7]) it was 1%; in assay [2] (setting [8]), 28%; in assay [3] (setting [7]), 6%; in assay [3] (setting [8]), 75% (active). The growth inhibition in assay [4] (setting [7]) is 13%; in assay [4] (setting [8]), 15%; in assay [5] (setting [7]), 8%; in assay [5] (setting [8]), 77% (active); in assay [6] (setting [7]), 32%; in assay [6] (setting [8]), 53%.
Turning to `CCC/C(=N\NC(=S)N1CCN(c2ccccn2)CC1)c1ccccn1`, the growth inhibition in assay [1] (at 50.0 µM unless noted) is 87.3% (active); in assay [2] (at 50.0 µM unless noted), 90.3% (active); in assay [3] (at 50.0 µM unless noted), 88.8% (active); in assay [4] (at 50.0 µM unless noted), 80.5% (active); in assay [5] (at 50.0 µM unless noted), 20.9%.
With `C/C(N=NC(=S)N1CC2CCC(CC2)C1)=C1\C=CC=CN1O`, the growth inhibition is 80.3% (active) in assay [1] (at 50.0 µM unless noted); 85.7% (active) in assay [2] (at 50.0 µM unless noted); 82.2% (active) in assay [3] (at 50.0 µM unless noted); 69.5% in assay [4] (at 50.0 µM unless noted); 78% (active) in assay [5] (at 50.0 µM unless noted).
Consider `N#CC(C#N)N=Nc1ccc(Cl)cc1`, for which the growth inhibition in assay [1] (setting [7]) is 26%; in assay [1] (setting [8]), 83% (active); in assay [2] (setting [7]) it was 18%; in assay [2] (setting [8]), 73% (active); in assay [3] (setting [7]), 24%; in assay [3] (setting [8]) it was 93% (active). Further, the growth inhibition in assay [4] (setting [7]) was 1%; in assay [4] (setting [8]), 73% (active); in assay [5] (setting [7]) it was 9%; in assay [5] (setting [8]) it was 72% (active); in assay [6] (setting [7]), -1%; in assay [6] (setting [8]), 87% (active).
Turning to `COC1=C2CC(C)CC(OC)C(O)C(C)/C=C(\C)C(OC(N)=O)C(OC)/C=C\C=C(/C)C(=O)NC(=C(/C=N/N3CCCCC3)C1=O)C2=O` (stereo unspecified), the growth inhibition in assay [1] (at 50.0 µM unless noted) was 17.4%; in assay [2] (at 50.0 µM unless noted), 10.3%; in assay [3] (at 50.0 µM unless noted), -13.9%; in assay [4] (at 50.0 µM unless noted), -15.7%; in assay [5] (at 50.0 µM unless noted), -12.8%.
In the same order, the values of `Nc1nc(Cl)c(C=O)c(NCC2(CO)CC(CCc3ccccc3)C2)n1` (stereo unspecified) are 15.4%, 9.95%, -32.8%, -2.2% and -22%.
Consider `N#CC(C#N)N=Nc1cc(Cl)ccc1Cl`, for which the growth inhibition in assay [1] (setting [7]) is 20%; in assay [1] (setting [8]), 93% (active); in assay [2] (setting [7]) it was 13%; in assay [2] (setting [8]), 87% (active); in assay [3] (setting [7]) it was 16%; in assay [3] (setting [8]), 99% (active). The growth inhibition in assay [4] (setting [7]) is 8%; in assay [4] (setting [8]), 87% (active); in assay [5] (setting [7]), 15%; in assay [5] (setting [8]), 96% (active); in assay [6] (setting [7]), -2%; in assay [6] (setting [8]), 92% (active).
Turning to `C[Si](C)(C)OC1CC(=O)OC1n1cc(F)c(=O)[nH]c1=O` (stereo unspecified), the growth inhibition was 56.8% in assay [1] (at 50.0 µM unless noted); 81.6% (active) in assay [2] (at 50.0 µM unless noted); 75.8% (active) in assay [3] (at 50.0 µM unless noted); -1.15% in assay [4] (at 50.0 µM unless noted); 21.8% in assay [5] (at 50.0 µM unless noted).
For the compound `COc1c(OC(C)=O)c(OC(C)=O)cc2c1-c1ccc(SC)c(=O)cc1C(NC(C)=O)CC2` (stereo unspecified), the growth inhibition in assay [1] (at 50.0 µM unless noted) is 23.2%; in assay [2] (at 50.0 µM unless noted) it was 3.5%; in assay [3] (at 50.0 µM unless noted), -28.8%; in assay [4] (at 50.0 µM unless noted), -24.6%; in assay [5] (at 50.0 µM unless noted) it was -33.8%.

Source of the values: PubChem BioAssay (NCI).
